# From PubChem BioAssay AID1159580 (chemical genetic matrix, 2015)
# The campaign covered roughly 5,500 compounds. About 2,000 (36%) were called active. About 18% were inconclusive and are not listed. The list shows a part of the results. A number with no mark means an inactive call. No stated cut-off is given here; in the data, active means normalized growth mostly below about 0.91 (no sharp cut-off); inconclusive means no clear call, values can overlap the other calls; inactive means mostly above about 0.92.
# Experiment: chemical genetic growth profiling, strain panel (AID 1159580);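 further: tested at 20 µM; growth read once vehicle control cultures reached saturation at 30 °C; 1 = growth at the plate median or of vehicle wells; lower values mean less growth of the strain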
# Settings: growth OD
# [1] = S. cerevisiae deletion strains, locus YAL013W, strain DEP1, active compounds read low
# [2] = S. cerevisiae deletion strains, locus YDL101C, strain DUN1, active compounds read low
# [3] = S. cerevisiae deletion strains, locus YDR150W, strain NUM1, active compounds read low
# [4] = S. cerevisiae deletion strains, locus YHR030C, strain SLT2, active compounds read low
# [5] = S. cerevisiae deletion strains, locus YJR075W, strain HOC1, active compounds read low
# [6] = S. cerevisiae deletion strains, locus YPL241C, strain CIN2, active compounds read low
smiles,measurement,setting,value
C/C(=N/Nc1c(Cl)cc(Cl)cc1Cl)c1cc(F)ccc1OC(=O)c1ccccc1F,normalized growth,[1],0.99
same,normalized growth,"S. cerevisiae deletion strains, locus YBR229C, strain ROT2, active compounds read low",0.978
same,normalized growth,[2],0.969
same,normalized growth,"S. cerevisiae deletion strains, locus YDL134C, strain PPH21, active compounds read low",1.03
same,normalized growth,[3],0.991
same,normalized growth,"S. cerevisiae deletion strains, locus YEL061C, strain CIN8, active compounds read low",1.04
same,normalized growth,"S. cerevisiae deletion strains, locus YGR078C, strain PAC10, active compounds read low",0.983
same,normalized growth,[4],1.04
same,normalized growth,"S. cerevisiae deletion strains, locus YHR087W, strain rtc3, active compounds read low",0.978
same,normalized growth,"S. cerevisiae deletion strains, locus YJR043C, strain POL32, active compounds read low",0.968
same,normalized growth,[5],0.984
same,normalized growth,"S. cerevisiae deletion strains, locus YKL190W, strain CNB1, active compounds read low",1.03
same,normalized growth,"S. cerevisiae deletion strains, locus YLR039C, strain RIC1, active compounds read low",1.02
same,normalized growth,"S. cerevisiae deletion strains, locus YLR058C, strain SHM2 (second series), active compounds read low",1.01
same,normalized growth,"S. cerevisiae deletion strains, locus YLR085C, strain ARP6, active compounds read low",1.11
same,normalized growth,"S. cerevisiae deletion strains, locus YLR262C, strain YPT6, active compounds read low",0.957
same,normalized growth,"S. cerevisiae deletion strains, locus YML094W, strain GIM5, active compounds read low",1.01
same,normalized growth,"S. cerevisiae deletion strains, locus YMR219W, strain ESC1, active compounds read low",0.966
same,normalized growth,"S. cerevisiae deletion strains, locus YMR263W, strain SAP30, active compounds read low",0.996
same,normalized growth,"S. cerevisiae deletion strains, locus YNL128W, strain TEP1, active compounds read low",1.03
same,normalized growth,"S. cerevisiae deletion strains, locus YNL153C, strain GIM3, active compounds read low",0.953
same,normalized growth,"S. cerevisiae deletion strains, locus YNL298W, strain CLA4 (second series), active compounds read low",1.07
same,normalized growth,"S. cerevisiae deletion strains, locus YNL322C, strain KRE1, active compounds read low",1.01
same,normalized growth,"S. cerevisiae deletion strains, locus YNR030W, strain Alg12, active compounds read low",1.03
same,normalized growth,"S. cerevisiae deletion strains, locus YOL006C, strain TOP1, active compounds read low",1.06
same,normalized growth,"S. cerevisiae deletion strains, locus YPL055C, strain LGE1, active compounds read low",0.981
same,normalized growth,[6],0.972
same,normalized growth,"S. cerevisiae deletion strains, locus YPR135W, strain CTF4, active compounds read low",0.962
same,normalized growth,"S. cerevisiae strains, strain wild type, active compounds read low",1.03
C/C(=N/Nc1ccccc1)c1cc(Cl)cc(Cl)c1O,normalized growth,"S. cerevisiae deletion strains, locus YAR019C, strain CDC15, active compounds read low",0.964
same,normalized growth,"S. cerevisiae deletion strains, locus YBL105C, strain PKC1, active compounds read low",0.977
same,normalized growth,"S. cerevisiae deletion strains, locus YBR135W, strain CKS1, active compounds read low",0.954
same,normalized growth,"S. cerevisiae deletion strains, locus YBR136W, strain MEC1, active compounds read low",0.954
same,normalized growth,"S. cerevisiae deletion strains, locus YBR160W, strain CDC28, active compounds read low",0.958
same,normalized growth,"S. cerevisiae deletion strains, locus YDL017W, strain CDC7, active compounds read low",0.964
same,normalized growth,"S. cerevisiae deletion strains, locus YDL028C, strain MPS1, active compounds read low",0.967
same,normalized growth,[2],0.969
same,normalized growth,"S. cerevisiae deletion strains, locus YDL108W, strain KIN28, active compounds read low",0.954
same,normalized growth,"S. cerevisiae deletion strains, locus YDL132W, strain cdc53, active compounds read low",0.956
same,normalized growth,"S. cerevisiae deletion strains, locus YDL214C, strain PRR2, active compounds read low",0.785
same,normalized growth,"S. cerevisiae deletion strains, locus YDR052C, strain DBF4, active compounds read low",0.968
same,normalized growth,"S. cerevisiae deletion strains, locus YDR054C, strain cdc34, active compounds read low",0.966
same,normalized growth,"S. cerevisiae deletion strains, locus YDR226W, strain ADK1, active compounds read low",0.954
same,normalized growth,"S. cerevisiae deletion strains, locus YDR477W, strain SNF1, active compounds read low",0.734
same,normalized growth,"S. cerevisiae deletion strains, locus YER123W, strain YCK3, active compounds read low",0.734
same,normalized growth,"S. cerevisiae deletion strains, locus YER133W, strain GLC7, active compounds read low",0.825
same,normalized growth,"S. cerevisiae deletion strains, locus YFL009W, strain cdc4, active compounds read low",0.964
same,normalized growth,"S. cerevisiae deletion strains, locus YFL029C, strain CAK1, active compounds read low",0.955
same,normalized growth,"S. cerevisiae deletion strains, locus YFR003C, strain YPI1, active compounds read low",0.962
same,normalized growth,"S. cerevisiae deletion strains, locus YFR019W, strain FAB1, active compounds read low",0.834
same,normalized growth,"S. cerevisiae deletion strains, locus YFR028C, strain CDC14, active compounds read low",0.93
same,normalized growth,"S. cerevisiae deletion strains, locus YGR040W, strain KSS1, active compounds read low",0.746
same,normalized growth,"S. cerevisiae deletion strains, locus YGR052W, strain FMP48, active compounds read low",0.804
same,normalized growth,"S. cerevisiae deletion strains, locus YGR092W, strain DBF2, active compounds read low",0.658
same,normalized growth,[4],0.308 (active)
same,normalized growth,"S. cerevisiae deletion strains, locus YHR079C, strain IRE1, active compounds read low",0.748
same,normalized growth,"S. cerevisiae deletion strains, locus YHR082C, strain KSP1, active compounds read low",0.731
same,normalized growth,"S. cerevisiae deletion strains, locus YHR205W, strain SCH9, active compounds read low",0.694
same,normalized growth,"S. cerevisiae deletion strains, locus YIL147C, strain SLN1, active compounds read low",0.968
same,normalized growth,"S. cerevisiae deletion strains, locus YJL095W, strain BCK1, active compounds read low",0.815
same,normalized growth,"S. cerevisiae deletion strains, locus YJL128C, strain PBS2, active compounds read low",0.884
same,normalized growth,"S. cerevisiae deletion strains, locus YJL157C, strain FAR1, active compounds read low",0.79
same,normalized growth,"S. cerevisiae deletion strains, locus YJR016C, strain ILV3, active compounds read low",0.954
same,normalized growth,"S. cerevisiae deletion strains, locus YJR066W, strain TOR1 (second series), active compounds read low",0.829
same,normalized growth,"S. cerevisiae deletion strains, locus YJR066W, strain TOR1, active compounds read low",0.66
same,normalized growth,"S. cerevisiae deletion strains, locus YKL048C, strain ELM1, active compounds read low",0.87
same,normalized growth,"S. cerevisiae deletion strains, locus YKL067W, strain YNK1, active compounds read low",0.851
same,normalized growth,"S. cerevisiae deletion strains, locus YKL101W, strain HSL1, active compounds read low",0.798
same,normalized growth,"S. cerevisiae deletion strains, locus YKL193C, strain SDS22, active compounds read low",0.948
same,normalized growth,"S. cerevisiae deletion strains, locus YKL203C, strain TOR2, active compounds read low",0.745
same,normalized growth,"S. cerevisiae deletion strains, locus YLR113W, strain HOG1, active compounds read low",0.792 (active)
same,normalized growth,"S. cerevisiae deletion strains, locus YLR133W, strain CKI1, active compounds read low",0.731 (active)
same,normalized growth,"S. cerevisiae deletion strains, locus YLR403W, strain SFP1, active compounds read low",0.681
same,normalized growth,"S. cerevisiae deletion strains, locus YML070W, strain DAK1, active compounds read low",0.81
same,normalized growth,"S. cerevisiae deletion strains, locus YMR001C, strain CDC5, active compounds read low",0.954
same,normalized growth,"S. cerevisiae deletion strains, locus YMR205C, strain PFK2 (second series), active compounds read low",0.862
same,normalized growth,"S. cerevisiae deletion strains, locus YMR277W, strain FCP1, active compounds read low",0.95
same,normalized growth,"S. cerevisiae deletion strains, locus YNL006W, strain LST8, active compounds read low",0.966
same,normalized growth,"S. cerevisiae deletion strains, locus YNL020C, strain ARK1, active compounds read low",0.647 (active)
same,normalized growth,"S. cerevisiae deletion strains, locus YNL161W, strain CBK1, active compounds read low",0.964
same,normalized growth,"S. cerevisiae deletion strains, locus YNL183C, strain NPR1, active compounds read low",0.872
same,normalized growth,"S. cerevisiae deletion strains, locus YNL207W, strain RIO2, active compounds read low",0.958
same,normalized growth,"S. cerevisiae deletion strains, locus YNL222W, strain SSU72, active compounds read low",0.961
same,normalized growth,"S. cerevisiae deletion strains, locus YNL307C, strain MCK1 (second series), active compounds read low",0.632 (active)
same,normalized growth,"S. cerevisiae deletion strains, locus YOL078W, strain AVO1, active compounds read low",0.961
same,normalized growth,"S. cerevisiae deletion strains, locus YOL136C, strain PFK27, active compounds read low",0.764
same,normalized growth,"S. cerevisiae deletion strains, locus YOR061W, strain CKA2, active compounds read low",0.784
same,normalized growth,"S. cerevisiae deletion strains, locus YOR119C, strain RIO1, active compounds read low",0.732
same,normalized growth,"S. cerevisiae deletion strains, locus YOR231W, strain MKK1, active compounds read low",0.855
same,normalized growth,"S. cerevisiae deletion strains, locus YOR329C, strain SCD5, active compounds read low",0.974
same,normalized growth,"S. cerevisiae deletion strains, locus YPL031C, strain PHO85, active compounds read low",0.742
same,normalized growth,"S. cerevisiae deletion strains, locus YPL153C, strain RAD53, active compounds read low",0.78
same,normalized growth,"S. cerevisiae deletion strains, locus YPL204W, strain HRR25, active compounds read low",0.737
same,normalized growth,"S. cerevisiae deletion strains, locus YPL209C, strain IPL1, active compounds read low",0.965
same,normalized growth,"S. cerevisiae deletion strains, locus YPL256C, strain CLN2, active compounds read low",0.774 (active)
same,normalized growth,"S. cerevisiae deletion strains, locus YPR025C, strain CCL1, active compounds read low",0.963
same,normalized growth,"S. cerevisiae deletion strains, locus YPR106W, strain ISR1, active compounds read low",0.942
same,normalized growth,"S. cerevisiae deletion strains, locus YPR111W, strain DBF20, active compounds read low",0.938
same,normalized growth,"S. cerevisiae deletion strains, strain NNK1, active compounds read low",0.951
same,normalized growth,"S. cerevisiae deletion strains, strain TSCII, active compounds read low",0.967
NC(N)=NC(=O)Cc1c(Cl)cccc1Cl,normalized growth,[1],1.01
same,normalized growth,"S. cerevisiae deletion strains, locus YAL040C, strain CLN3, active compounds read low",0.979
same,normalized growth,"S. cerevisiae deletion strains, locus YCL061C, strain MRC1 (second series), active compounds read low",1
same,normalized growth,[3],0.997
same,normalized growth,"S. cerevisiae deletion strains, locus YDR363W, strain ESC2, active compounds read low",0.997
same,normalized growth,"S. cerevisiae deletion strains, locus YER002W, strain NOP16, active compounds read low",1.04
same,normalized growth,[5],1
same,normalized growth,"S. cerevisiae deletion strains, locus YNL175C, strain NOP13, active compounds read low",0.996
same,normalized growth,"S. cerevisiae deletion strains, locus YNL197C, strain WHI3, active compounds read low",1.02
same,normalized growth,"S. cerevisiae deletion strains, locus YNL224C, strain SQS1, active compounds read low",0.971
same,normalized growth,"S. cerevisiae deletion strains, locus YOR083W, strain WHI5 (second series), active compounds read low",1.01
same,normalized growth,[6],1
